Inconclusive results are not listed. Calls of active or inactive are those of the source. Unless noted, the call rests on the fitted dose curve; in most records, active means well fitted curve in the direction sought with a large enough effect in the repeat runs; inconclusive means weak or mixed curves; inactive means no such curve, though single readings can be large; an effect the other way counts as inactive or inconclusive.
Tests used:
[1] = qHTS assay to identify small molecule agonists of the vitamin D receptor (VDR) signaling pathway - cell viability counter screen (AID 743224); further: series mostly up to about 63 µM; nearly all actives have a fitted effect of over 50% in size
How it was run: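 VDR-bla cells were preincubated 4 h at 37C/5% CO2, then exposed to compounds for 16 h. After the 2 h room-temperature bla FRET read, CellTiter-Glo was added to the same wells and luminescence read after 30 min.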

[2] = qHTS assay to identify small molecule agonists of the endoplasmic reticulum stress response signaling pathway (AID 1159516; active means well fitted activation curve with a large enough effect in the signal ratio in the repeat runs, not every such curve was filed as active; the % refers to the signal ratio)
How it was run: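 CellSensor ESRE-bla HeLa cells, carrying a beta-lactamase reporter driven by the ER stress response element, were plated overnight and exposed to compounds for 5 hr at 37 C. Reporter activity was read as FRET substrate fluorescence after 2 hr at room temperature.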

[3] = molecular target: Nuclear receptor ROR-gamma (Homo sapiens) (UniProt P51449); assay: qHTS assay to identify small molecule antagonists of the retinoid-related orphan receptor gamma (ROR-gamma) signaling pathway (AID 1159521;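 further: CHO cells with doxycycline inducible ROR-gamma driving an RORE luciferase reporter; top concentration of the series differs between compounds; nearly all actives have a fitted effect of over 50% in size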)
How it was run: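 Test compounds were applied to Tet-on RORγ CHO cells 2 h ahead of doxycycline hyclate (1 uM final). Luciferase reporter activity was quantified by luminescence after 16 h at 37 C and 5% CO2.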

[4] = qHTS assay to identify small molecule agonists of the AP-1 signaling pathway (AID 1159526; calls by dose curve)
[5] = molecular target: Retinoic acid receptor RXR-alpha (Homo sapiens) (UniProt P19793); assay: qHTS assay to identify small molecule agonists of the RXR signaling pathway (AID 1159527; calls by dose curve; further: nearly all actives have a fitted effect of over 35% in size)
How it was run: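 Using 9-cis retinoic acid as the reference agonist, chemicals were tested in HEK 293T cells […] for 16 hr; substrate loading lasted 2 hr at room temperature.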

[6] = qHTS assay to identify small molecule agonists of the RXR signaling pathway - cell viability counter screen (AID 1159529); further: series mostly up to about 77 µM; nearly all actives have a fitted effect of over 50% in size
How it was run: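 Compounds dissolved in DMSO were pinned onto HEK 293T cells carrying a beta-lactamase reporter under RXR-alpha control and incubated 16 hr. Cytotoxicity was then quantified by CellTiter-Glo luminescence.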

[7] = qHTS assay to identify small molecule antagonists of the retinoid acid receptor (RAR) signaling pathway - cell viability counter screen (AID 1159551); further: nearly all actives have a fitted effect of over 35% in size
How it was run: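 C3RL4 cells were seeded overnight at 37 C, then treated with compounds plus 1 uM (final) retinol for 6 h at 37 C. Viability was read as ATP by CellTiter-Glo luminescence after 30 min at room temperature.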

[8] = qHTS assay to identify small molecule antagonists of the vitamin D receptor (VDR) signaling pathway - cell viability counter screen (AID 743225); further: nearly all actives have a fitted effect of over 50% in size
How it was run: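 Compounds were pinned onto VDR-bla HEK 293T cells together with 1-alpha,25-dihydroxyvitamin D3 at 3 nM final. After 16 h at 37C and 5% CO2 plus the reporter readout, cell viability was measured by CellTiter-Glo luminescence (30 min, room temperature).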

[9] = qHTS assay to identify small molecule agonists of the endoplasmic reticulum stress response signaling pathway - cell viability counter screen (AID 1159517; calls by dose curve)
How it was run: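 CellTiter-Glo was added to wells already read for beta-lactamase FRET, and luminescence was recorded 30 min later. Cells: ESRE-bla HeLa, 1,500 per well, compound exposure 5 hr at 37 C.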

[10] = qHTS assay to identify small molecule agonists of the AP-1 signaling pathway - cell viability counter screen (AID 1159525; calls by dose curve; further: nearly all actives have a fitted effect of over 55% in size)
How it was run: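 ME-180 AP-1-bla, 2500 cells/well, Opti-MEM + 0.5% dialyzed FBS; overnight 37 °C; cpd 15-pt titration, 5 h 37 °C; CellTiter-Glo 30 min RT; luminescence read; normalised to TOAB and DMSO controls.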

[11] = qHTS assay to identify small molecule antagonists of the retinoid-related orphan receptor gamma (ROR-gamma) signaling pathway - cell viability counter screen (AID 1159520); further: nearly all actives have a fitted effect of over 50% in size
How it was run: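 Tet-on ROR gamma CHO cells (1,000/well) were plated 4 hr, given compounds in DMSO for 2 hr at 37 C, then induced with 1 uM final doxycycline for 16 hr. Viability was read as ATP by CellTiter-Glo luminescence after 30 min.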

[12] = qHTS assay to identify small molecule antagonists of the estrogen related receptor (ERR) signaling pathway - cell viability counter screen (AID 1224818);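 further: series mostly up to about 46 µM; viability measured after 17.5 h of compound exposure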
How it was run: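 ERR reporter cells plated 6 h at 37 C/5% CO2, then compounds in DMSO pin-transferred and incubated 17.5 h at 37 C. Viability read as CellTiter-Fluor fluorescence after 30 min at 37 C.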

[13] = qHTS assay to identify small molecule antagonists of the estrogen related receptor signaling pathway with the pleiotropic PPARgamma coactivator (PGC) cell viability counter screen (AID 1224822; further: series mostly up to about 46 µM)
How it was run: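 PGC/ERR cells were seeded at 2,000 cells/well, rested 6 h at 37 C/5% CO2, then given compounds in DMSO by pin tool and incubated 17.5 h at 37 C. Viability came from CellTiter-Fluor fluorescence after 30 min.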

[14] = qHTS assay to identify small molecule antagonists of the retinoic acid receptor (RAR) signaling pathway (AID 1159552; further: nearly all actives have a fitted effect of over 50% in size)
How it was run: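 Test chemicals and DMSO controls were pin-transferred onto C3RL4 cells a day after seeding; retinol (1 uM final) followed at once. Luminescent reporter output was quantified after 6 hr of co-incubation and 30 min with detection reagent.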

[15] = qHTS assay to identify small molecule agonists of the retinoic acid receptor (RAR) signaling pathway (AID 1159553)
How it was run: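 C3RL4 cells carrying a RARE luciferase reporter were plated overnight at 37 C, then exposed to compounds in DMSO for 6 hr at 37 C and 5% CO2. Luminescence was read 30 min after luciferase reagent addition at room temperature.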

Measured: Potency

Retinoic acid receptor RXR-alpha (Homo sapiens), sequence (P19793 whole entry, looked up): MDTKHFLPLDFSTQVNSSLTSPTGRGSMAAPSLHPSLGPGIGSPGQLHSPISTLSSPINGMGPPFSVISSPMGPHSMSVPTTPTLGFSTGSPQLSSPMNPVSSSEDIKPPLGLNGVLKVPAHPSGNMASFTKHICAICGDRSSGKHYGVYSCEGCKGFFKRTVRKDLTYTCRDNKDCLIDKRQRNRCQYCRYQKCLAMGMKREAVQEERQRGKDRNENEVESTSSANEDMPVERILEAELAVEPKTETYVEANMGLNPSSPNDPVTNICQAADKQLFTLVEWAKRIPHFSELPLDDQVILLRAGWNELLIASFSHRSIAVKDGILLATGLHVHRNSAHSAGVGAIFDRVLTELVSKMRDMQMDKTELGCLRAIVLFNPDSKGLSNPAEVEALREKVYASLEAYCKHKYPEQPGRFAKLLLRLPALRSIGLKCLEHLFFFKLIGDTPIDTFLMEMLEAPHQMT

CC(=O)C1CCCCC1=O (configuration not stated)
inactive: [1] | [2] | [3] | [4] | [5] | [6] | [7]

C=CC(C)(CCC=C(C)C)OC(=O)CC (configuration not stated)
not listed: [11] | [12] | [13] | [14] | [15]
inactive: all other assays above

C[N+](C)(CCOc1ccccc1)Cc1cccs1
inactive: [1] | [8] | [9] | [3] | [4] | [5] | [6] | [7]

CNCCO
not listed: [12] | [13] | [14] | [15]
inactive: all other assays above

CN1CC(=O)N/C1=N/C(=O)Nc1cccc(Cl)c1
not listed: [14] | [15]
inactive: all other assays above

CCN(CC#N)c1cccc(C)c1
not listed: [2] | [9] | [12] | [13] | [15]
inactive: all other assays above

CCCCCCCCCC[N+](C)(C)[O-]
not listed: [9] | [12] | [13] | [14] | [15]
inactive: all other assays above

O=C(O)CC(C(=O)O)S(=O)(=O)O (configuration not stated)
not listed: [1] | [12] | [13] | [15]
inactive: all other assays above

Clc1cc(Cl)c(Cl)nc1Cl
not listed: [1] | [10] | [12] | [13] | [14] | [15]
inactive: all other assays above

CCCCCC(=O)OCCc1ccccc1
not listed: [8] | [11] | [12] | [13] | [14] | [15]
inactive: all other assays above

CC1(C)[C@@H]2CC[C@@]1(C)[C@H](O)C2
not listed: [2] | [12] | [13] | [14] | [15]
inactive: all other assays above

CO[C@@]1(NC(=O)C(C(=O)O)c2ccc(O)cc2)C(=O)N2C(C(=O)O)=C(CSc3nnnn3C)CO[C@@H]21 (some centres not stated)
not listed: [2] | [11] | [12] | [13]
inactive: all other assays above

CCCCc1ccc2c(n1)[C@@H](c1ccc(OC)cc1C[C@H](C)C(=O)O)[C@H](C(=O)O)[C@H]2c1ccc2c(c1)OCO2
not listed: [11] | [12] | [13] | [14] | [15]
inactive: all other assays above

CCCO[Si](OCCC)(OCCC)OCCC
not listed: [10] | [11] | [12] | [13] | [14] | [15]
inactive: all other assays above

C=CCCC(=O)O
not listed: [12] | [13] | [14] | [15]
inactive: all other assays above

c1ccc2sc(SN3CCOCC3)nc2c1
not listed: [9] | [11] | [12] | [13] | [15]
inactive: all other assays above

O=C(c1ccccc1O)c1ccccc1O
not listed: [11] | [12] | [13]
inactive: all other assays above

O=C(O)c1cc(C(=O)O)cc(C(=O)O)c1
not listed: [10] | [12] | [13] | [14]
inactive: all other assays above
